Test results: PubChem BioAssay
Activity calls are given as the source filed them.

Experiments:
[1] = tested on: Human papillomavirus type 1a protein E7 (residues 44-93); experiment: small molecules binding HPV E7 44-93 – biochemical, small-molecule microarray, residues 44-93, 635 nm fluorescence, primary screen (AID 1108); settings: fluorescence 635 nm, higher = more signal;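 note: E7 fragment applied at 1 µg/mL in TBST for 1 h at 4 C; score combines spot fluorescence with its signal to noise ratio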
[2] = hepatitis C replication reporter changes, two-sided – Huh7 cells, luciferase reporter, HCV replication inhibitor project, primary screen (AID 1109); settings: Huh7 HCV replicon luciferase reporter, 48 h; higher = more signal;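 note: huh7 hepatoma cells harbouring a luciferase neomycin HCV replicon reporter; luciferase luminescence as measure of HCV replicon replication; test concentration not given here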
[3] = biological target: Left-right determination factor 2 (Homo sapiens) (UniProt O00292); experiment: small molecules binding LEFTY2 protein – biochemical, small-molecule microarray, 635 nm fluorescence scan, primary screen (AID 1110); settings: higher = more signal
[4] = biological target: Calmodulin-1 (Homo sapiens) (UniProt P0DP23); experiment: small molecules binding calmodulin-1 with EGTA – biochemical, small-molecule microarray, Cy5-labelled CALM1, profiling panel (AID 1111); settings: Cy5-CALM1 binding fluorescence, higher = more signal;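 note: labelled calmodulin applied in Tris saline Tween buffer holding calcium plus EGTA and DTT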
[5] = biological target: Calmodulin-1 (Homo sapiens) (UniProt P0DP23); experiment: small molecules binding Ca-loaded calmodulin-1 – biochemical, small-molecule microarray, Cy5-labelled CALM1, plus calcium, artefact control for SMM control-protein annotation, profiling panel (AID 1112); settings: Cy5-CALM1 binding fluorescence, higher = more signal;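 note: score merges spot fluorescence with signal to noise from triplicate slides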
[6] = probe aWnt5a binding to arrayed compounds – biochemical, biotinylated probe, 635/667 nm fluorescence, primary screen (AID 1113); settings: small-molecule microarray, higher = more signal;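 note: score merges 667 nm fluorescence intensity with signal-to-noise per printed feature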
[7] = probe aShh binding to arrayed compounds – biochemical, biotinylated probe, 635/667 nm fluorescence, primary screen (AID 1114); settings: small-molecule microarray, higher = more signal;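 note: probe is biotin-labelled aShh protein from a stem cell growth factor screen; measures binding of labelled protein to compounds printed on the slide; score merges feature fluorescence at 667 nm with signal-to-noise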
[8] = probe aNog binding to arrayed compounds – biochemical, biotinylated probe, 635/667 nm fluorescence, primary screen (AID 1115); settings: small-molecule microarray, higher = more signal;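 note: probe is biotinylated aNog protein used at 0.15 µg/mL for 1 h at 4 C; z-score combines 667 nm fluorescence of each spot with its signal to noise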
[9] = biological target: Torsin-1A-interacting protein 1 (Homo sapiens) (UniProt Q5JTV8); experiment: compound microarray binding of lysate hLAP1 – cell lysate, small-molecule microarray, COS7 lysate, 635/667 nm fluorescence, primary screen (AID 1116); settings: 635 nm fluorescence, higher = more signal
[10] = biological target: Alpha-bungarotoxin (Bungarus multicinctus) (UniProt P60615); experiment: compounds binding labelled alpha-BTX control protein – biochemical, small-molecule microarray, Alexa647 label, 635/667 nm fluorescence, artefact control for SMM control protein annotation, profiling panel (AID 1117); settings: alpha-BTX-A647 binding fluorescence, higher = more signal
[11] = biological target: Albumin (Bos taurus) (UniProt P02769); experiment: compounds binding labelled BSA control protein – biochemical, small-molecule microarray, Alexa647 label, 635/667 nm fluorescence, artefact control for SMM control protein annotation, profiling panel (AID 1118); settings: BSA-A647 binding, fluorescence 635 nm, higher = more signal;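 note: score merges 667 nm emission intensity and signal-to-noise per printed compound spot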
[12] = probe aXIP binding to arrayed compounds – biochemical, NeuroSMM set, 635/667 nm fluorescence, primary screen (AID 1119); settings: small-molecule microarray, higher = more signal, called active from +8 up or from −8 down;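 note: probe is the protein aXip251-270 applied at 1 µg/mL to compound-printed slides; binding of probe to printed compounds measured as 667 nm fluorescence plus signal to noise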
[13] = probe aNOTCH3 binding on compound microarray – biochemical, small-molecule microarray, 635/667 nm fluorescence, primary screen (AID 1120); settings: higher = more signal;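 note: probe is a biotin-tagged antibody raised against NOTCH3 rather than NOTCH3 protein; score merges spot fluorescence near 667 nm with spot signal to noise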
[14] = probe aNOTCH2 binding on compound microarray – biochemical, small-molecule microarray, 635/667 nm fluorescence, primary screen (AID 1121); settings: higher = more signal;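 note: score merges feature fluorescence read at 667 nm with its signal to noise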
[15] = biological target: Carbonic anhydrase 2 (Homo sapiens) (UniProt P00918); experiment: compounds binding carbonic anhydrase 2 – biochemical, small-molecule microarray, Alexa647-labelled CAII, profiling panel (AID 1122); settings: CAII-A647 binding fluorescence, higher = more signal
[16] = COS7 lysate on small-molecule microarray, probe aHis, 635 nm (AID 1123); settings: COS7 cell lysate, fluorescence, higher = more signal;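 note: z-score combines 667nm fluorescence intensity with signal-to-noise per printed compound spot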
[17] = probe aLAP1 signal on lysate-treated microarray – cell lysate, small-molecule microarray, COS7 lysate, primary screen (AID 1124); settings: probe aLAP1, fluorescence, higher = more signal;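 note: lysate comes from COS7 cells expressing LAP1 and is applied at 0.3 µg/mL; score merges spot fluorescence near 667 nm with signal-to-noise over triplicate slides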
[18] = tested on: Sam68 (KHDRBS1); experiment: compounds binding KHDRBS1 protein – biochemical, small-molecule microarray, 635 nm fluorescence, primary screen (AID 1125); settings: higher = more signal;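 note: score merges 667 nm channel intensity with signal to noise over triplicate slides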
[19] = tested on: Chordin-like protein 2 (CHRDL2); experiment: compounds binding chordin-like 2 – biochemical, small-molecule microarray, 635 nm fluorescence, primary screen (AID 1126); settings: fluorescence 635 nm, higher = more signal;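 note: printed compound slides probed with Chrdl2 protein at 4 µg/mL for 1 h at 4 C; score merges 667 nm emission intensity with signal to noise over three replicate slides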
[20] = biological target: Concanavalin-A (Canavalia ensiformis) (UniProt P02866); experiment: compounds binding concanavalin A lectin – biochemical, small-molecule microarray, Alexa647 label, 635 nm, artefact control for SMM control protein annotation, primary screen (AID 1127); settings: ConA-A647 binding fluorescence, higher = more signal;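 note: z combines 667 nm emission intensity with signal-to-noise across three replicate slides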
Sequence of Concanavalin-A (Canavalia ensiformis) (P02866 whole entry, looked up): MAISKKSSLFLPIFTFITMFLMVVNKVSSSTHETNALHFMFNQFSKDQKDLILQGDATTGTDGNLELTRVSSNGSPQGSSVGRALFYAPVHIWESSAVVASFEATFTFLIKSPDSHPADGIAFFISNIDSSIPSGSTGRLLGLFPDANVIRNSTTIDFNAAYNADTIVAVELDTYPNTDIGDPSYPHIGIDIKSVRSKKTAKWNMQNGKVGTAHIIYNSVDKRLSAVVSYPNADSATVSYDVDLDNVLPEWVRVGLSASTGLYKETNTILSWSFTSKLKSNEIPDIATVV

Sequence of Alpha-bungarotoxin (Bungarus multicinctus) (P60615 whole entry, looked up): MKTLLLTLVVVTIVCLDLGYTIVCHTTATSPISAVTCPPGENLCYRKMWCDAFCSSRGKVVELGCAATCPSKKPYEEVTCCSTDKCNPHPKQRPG
Sequence of Left-right determination factor 2 (Homo sapiens) (O00292 whole entry, looked up): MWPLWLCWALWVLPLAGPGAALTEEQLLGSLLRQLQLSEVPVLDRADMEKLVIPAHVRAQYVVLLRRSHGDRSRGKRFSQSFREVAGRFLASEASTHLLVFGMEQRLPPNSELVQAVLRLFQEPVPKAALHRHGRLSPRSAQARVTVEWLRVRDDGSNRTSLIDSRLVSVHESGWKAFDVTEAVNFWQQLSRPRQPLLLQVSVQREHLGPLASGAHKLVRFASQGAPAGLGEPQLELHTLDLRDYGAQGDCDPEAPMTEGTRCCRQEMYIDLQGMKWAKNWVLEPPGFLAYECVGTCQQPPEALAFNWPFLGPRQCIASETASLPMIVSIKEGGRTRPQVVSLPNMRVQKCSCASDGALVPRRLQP
Sequence of Albumin (Bos taurus) (P02769 whole entry, looked up): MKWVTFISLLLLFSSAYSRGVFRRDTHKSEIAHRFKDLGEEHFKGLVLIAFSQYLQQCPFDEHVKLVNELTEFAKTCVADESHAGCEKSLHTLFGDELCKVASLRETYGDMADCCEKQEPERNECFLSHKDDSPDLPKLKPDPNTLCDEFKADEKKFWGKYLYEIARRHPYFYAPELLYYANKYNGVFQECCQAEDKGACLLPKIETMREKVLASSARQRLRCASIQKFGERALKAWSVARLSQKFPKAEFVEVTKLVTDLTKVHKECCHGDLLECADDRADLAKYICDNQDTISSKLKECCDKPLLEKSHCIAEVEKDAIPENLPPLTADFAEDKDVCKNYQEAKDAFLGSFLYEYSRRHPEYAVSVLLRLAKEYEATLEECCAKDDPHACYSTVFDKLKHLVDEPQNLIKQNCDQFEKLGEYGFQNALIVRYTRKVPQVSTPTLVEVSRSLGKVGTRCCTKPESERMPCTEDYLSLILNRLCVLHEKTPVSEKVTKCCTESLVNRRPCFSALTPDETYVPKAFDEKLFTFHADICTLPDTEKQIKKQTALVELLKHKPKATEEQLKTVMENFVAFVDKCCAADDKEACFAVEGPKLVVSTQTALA
Sequence of Torsin-1A-interacting protein 1 (Homo sapiens) (Q5JTV8 whole entry, looked up): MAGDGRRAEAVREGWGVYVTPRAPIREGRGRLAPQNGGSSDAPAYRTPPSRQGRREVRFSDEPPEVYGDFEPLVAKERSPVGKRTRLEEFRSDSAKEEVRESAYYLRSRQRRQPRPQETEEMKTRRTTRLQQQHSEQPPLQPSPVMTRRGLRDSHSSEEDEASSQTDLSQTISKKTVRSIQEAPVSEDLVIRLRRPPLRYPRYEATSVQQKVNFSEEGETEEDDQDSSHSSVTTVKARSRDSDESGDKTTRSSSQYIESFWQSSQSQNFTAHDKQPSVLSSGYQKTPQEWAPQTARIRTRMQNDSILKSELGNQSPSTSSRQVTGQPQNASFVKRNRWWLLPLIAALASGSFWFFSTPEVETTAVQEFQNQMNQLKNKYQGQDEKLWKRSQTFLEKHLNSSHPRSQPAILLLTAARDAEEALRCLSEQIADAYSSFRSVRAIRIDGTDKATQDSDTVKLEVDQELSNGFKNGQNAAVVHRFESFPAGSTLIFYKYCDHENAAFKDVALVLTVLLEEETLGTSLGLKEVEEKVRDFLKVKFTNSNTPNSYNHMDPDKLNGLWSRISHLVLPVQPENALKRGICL

SMILES | composite z-score [1] | z-score [2] | composite z-score [3] | composite z-score [4] | composite z-score [5] | composite z-score [6] | composite z-score [7] | composite z-score [8] | composite z-score [9] | composite z-score [10] | composite z-score [11] | composite Z-score [12] | composite z-score [13] | composite z-score [14] | composite z-score [15] | composite z-score [16] | composite z-score [17] | composite z-score [18] | composite z-score [19] | composite z-score [20]
C=COC[C@@H]1CN2[C@@H](CC[C@@H](C)[C@@H]2c2ccc(Br)cc2)C(=O)O1 | -0.0205 | -0.0522 | -0.0429 | -0.941 | -1.26 | -0.124 | 0.0284 | -0.0079 | -0.111 | 0.259 | 0.0494 | 0.686 (inactive) | -0.161 | -0.14 | 0.0173 | 0.043 | 0.008 | -0.0284 | 0.407 | -0.563
COC(=O)[C@@H]1CC[C@H](C)[C@@H](c2ccc(C)cc2)N1C(=O)c1ccc(C=NO[C@H](C)c2cn([C@@H]3COC[C@H]3O)nn2)cc1 | 1.33 | -1.06 | 0.635 | 0.0264 | -0.361 | -0.152 | 0.0141 | -0.0065 | 0.581 | -0.0105 | 0.56 | -0.359 (inactive) | -0.125 | -0.117 | 0.311 | 0.81 | -0.0293 | 1.21 | 0.389 | 0.581
O=C1CCCC=C1C(O)CCCCBr (stereo not given) | 0.619 | -4.22 | -0.0175 | 1.35 | 0.403 | -0.124 | 0.191 | -0.438 | 0.293 | 2.09 | 0.956 | 1.36 (inactive) | 0.0242 | 0.0377 | 0.778 | 1.1 | -0.101 | 0.381 | 0.0069 | 1.09
COC(=O)C=CCCc1coc(C=CCNC(=O)OC)n1 | 0.565 | -0.632 | 0.827 | -0.316 | -1.53 | -0.0346 | 0.275 | -0.255 | 0.192 | -0.264 | 0.266 | 0.103 (inactive) | 0.482 | 0.16 | 0.492 | 0.32 | 0.146 | 0.654 | 1.34 | -0.0726
CC(=O)Nc1ccc([C@@H]2N[C@H](C(=O)O)CC[C@H]2C)cc1 | -0.0931 | 1.1 | 0.523 | -0.105 | -0.635 | -0.0203 | -0.226 | -0.213 | 0.14 | 0.273 | 0.0499 | 0.237 (inactive) | -0.132 | -0.203 | -0.172 | -0.0725 | 0.0356 | 0.22 | 0.65 | 0.36
CC(CCN1CCc2nc(-c3ccccc3)c(-c3ccccc3)cc2C1)=NOC[C@@H](O)[C@H]1O[C@@H]2OC(C)(C)O[C@@H]2[C@H]1O | 1.12 | -2.73 | 0.642 | 0.12 | -0.233 | -0.139 | -0.0709 | -0.353 | 0.825 | 0.673 | 0.535 | 0.42 (inactive) | -0.051 | -0.0291 | 0.0181 | 1 | 0.608 | 1.13 | 0.507 | 0.696
CC(C)=CCCC(C)=CCON=C1C[C@@H](O)[C@@H](O)[C@@H]2[C@@H]3C(=O)N(Cc4ccccc4)C(=O)[C@@H]3CC[C@@H]12 | 0.209 | 0.45 | 1.08 | -0.488 | -1.32 | -0.154 | -0.214 | -0.0709 | 0.712 | 0.398 | 0.772 | -0.349 (inactive) | -0.0395 | -0.193 | -0.148 | 0.043 | -0.0612 | 0.571 | 1.4 | 0.304
COc1cccc([C@H]2Oc3ccc(OC)cc3C(=NOC[C@@H](O)COCc3ccco3)[C@@H]2O)c1 | -0.593 | -1.04 | -0.159 | -2.33 | -2.08 | -0.278 | -0.372 | -0.539 | -0.889 | -0.799 | -0.859 | -0.874 (inactive) | -0.235 | -0.0942 | -1.02 | -1.34 | -0.446 | -2.24 | 0.655 | -3.36
C[C@@H]1NC(=O)[C@@H](C)COC(=O)[C@H](C)NC(=O)[C@@H](C)COC1=O | 1.08 | 0.0151 | 0.737 | -0.152 | -0.521 | -0.12 | -0.243 | 0.0209 | -0.143 | 0.144 | 0.591 | -0.152 (inactive) | -0.0339 | -0.0907 | 0.394 | 0.1 | -0.706 | 0.769 | 0.316 | 0.513
CC(C)=NOC[C@@H](C)[C@H](OCc1ccccc1)C(C)C | -1.19 | -0.801 | -0.0001 | -0.211 | -0.285 | -0.0758 | -0.0709 | -0.402 | -0.368 | 0.213 | -0.0998 | 0.317 (inactive) | -0.165 | -0.206 | -0.389 | -0.616 | -0.228 | -1.61 | 0.0109 | -0.0651
COC(=O)CC=C[C@@H](C)[C@H](OCc1cccc(-c2ccccc2)c1)C1CCCCC1 | -0.533 | 1.04 | 0.134 | -0.532 | 0.472 | -0.12 | -0.0694 | -0.168 | 0.14 | 1.9 | 0.0024 | 0.369 (inactive) | -0.195 | -0.109 | 0.942 | -0.159 | 0.0206 | -0.679 | 1.23 | 0.923
